Assay results: ChEMBL document CHEMBL1201862, “PubChem BioAssay data set” (2004)
Out of some 400,000 compounds screened, about 2,100 (0.53%) were called active. Roughly 14% stayed inconclusive and do not appear here. The sample holds actives, similar compounds and a random draw of the others, so the mix is not that of the screen. The rule behind the calls is not given here.

Target: Ataxin-2 (Homo sapiens) (UniProt Q99700)
Assay: qHTS for Inhibitors of ATXN expression.
Format: functional

Chain of Ataxin-2 (Homo sapiens) (Q99700 whole entry): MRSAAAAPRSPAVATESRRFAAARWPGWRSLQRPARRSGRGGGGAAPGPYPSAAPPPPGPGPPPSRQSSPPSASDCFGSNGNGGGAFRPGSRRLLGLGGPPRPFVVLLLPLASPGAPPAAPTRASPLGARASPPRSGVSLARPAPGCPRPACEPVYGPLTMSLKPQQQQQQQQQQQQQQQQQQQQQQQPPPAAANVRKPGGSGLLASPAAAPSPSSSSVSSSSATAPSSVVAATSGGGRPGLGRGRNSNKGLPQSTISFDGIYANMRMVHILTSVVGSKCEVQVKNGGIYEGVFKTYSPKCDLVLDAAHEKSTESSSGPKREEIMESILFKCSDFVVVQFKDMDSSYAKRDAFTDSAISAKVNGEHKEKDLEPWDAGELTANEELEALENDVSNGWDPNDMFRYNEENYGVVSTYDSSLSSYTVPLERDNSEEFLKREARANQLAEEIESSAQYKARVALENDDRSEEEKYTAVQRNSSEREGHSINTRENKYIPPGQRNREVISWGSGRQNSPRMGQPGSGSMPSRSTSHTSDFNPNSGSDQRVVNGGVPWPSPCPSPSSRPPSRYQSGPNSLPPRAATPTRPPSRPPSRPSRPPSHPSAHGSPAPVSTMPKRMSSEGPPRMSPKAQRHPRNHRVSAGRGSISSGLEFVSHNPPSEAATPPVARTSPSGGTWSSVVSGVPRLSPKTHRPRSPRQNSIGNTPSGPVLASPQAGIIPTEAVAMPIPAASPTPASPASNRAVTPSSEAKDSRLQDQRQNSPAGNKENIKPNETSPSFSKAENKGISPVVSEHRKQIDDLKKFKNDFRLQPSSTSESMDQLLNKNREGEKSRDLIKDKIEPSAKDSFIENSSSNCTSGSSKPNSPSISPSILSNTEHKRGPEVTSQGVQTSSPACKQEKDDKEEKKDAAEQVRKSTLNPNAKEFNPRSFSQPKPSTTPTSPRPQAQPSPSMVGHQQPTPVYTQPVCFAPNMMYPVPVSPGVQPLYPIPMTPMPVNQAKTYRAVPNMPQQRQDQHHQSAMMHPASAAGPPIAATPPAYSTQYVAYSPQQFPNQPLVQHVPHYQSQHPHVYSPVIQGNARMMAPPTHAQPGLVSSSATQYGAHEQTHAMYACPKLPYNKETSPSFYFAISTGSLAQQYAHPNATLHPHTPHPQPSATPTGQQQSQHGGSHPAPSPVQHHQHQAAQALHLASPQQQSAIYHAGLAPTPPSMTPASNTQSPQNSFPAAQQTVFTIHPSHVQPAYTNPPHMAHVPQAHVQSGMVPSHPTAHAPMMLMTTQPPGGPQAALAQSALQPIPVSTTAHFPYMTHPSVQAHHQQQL

SMILES | Potency
COc1ccc(CCNC(=O)C(=O)NCc2ccc(Cl)cc2)cc1OC | inactive
CCCn1c(O)c(C(=O)NCCc2ccc(OC)cc2)c(=O)c2ccccc21 | inactive
CC(=O)Nc1ccc2c(=O)n(-c3ccccc3)sc2c1 | 25.1 µM (active)
O=C(Nc1nc2ccccc2s1)c1cc2c(s1)-c1ccccc1OC2 | inactive
COCCNC(=S)N/N=C/c1ccc2c(c1)OCCO2 | inactive
COc1ccc2[nH]c3nc(SCc4nnc(-c5ccc(C)cc5)o4)nnc3c2c1 | 22.4 µM (active)
CN(C)c1nc(NCc2ccccc2)nc(N/N=C/c2ccc(Cl)cc2Cl)n1 | inactive
CCCc1ccc(S(=O)(=O)N2CCC(c3nnc(-c4cccc(C)c4)o3)CC2)cc1 | 8.91 µM (active)
COc1ccc(-n2nc3c(N4CCCC(C(=O)NCCc5ccccc5C)C4)nnc(C)c3c2C)cc1 (stereo not drawn) | 20 µM (active)
C=C1CC2(OC1=O)c1ccccc1CCc1ccccc12 | 5.97 µM (active)
CCCCCCc1cc2cc(S(=O)(=O)c3ccc(C)cc3)c(=O)oc2cc1O | inactive
COc1ccc2nc(-c3ccccc3)cc(C(=O)N3CCC3)c2c1 | inactive
O=C(C[C@H]1C[C@H](C(=O)N2CCOCC2)[C@@]2(CCC3CCCC3)c3[nH]c4cc(-c5ccco5)ccc4c3CCN2C1=O)NCCN1CCOCC1 | 35.5 µM (active)
NNC(=O)c1oc2nc(-c3ccc(Cl)cc3)cc(-c3ccccc3)c2c1N | inactive
COc1cc(Cn2c(N)c(C#N)c3nc4ccccc4nc32)cc(OC)c1 | inactive
Cc1cc(S(=O)(=O)c2ccc([N+](=O)[O-])cn2)ccc1Br | 29.9 µM (active)
Cc1cccn2c(=O)c3cc(C(=O)NCc4cccnc4)c(=N)n(C(C)C)c3nc12 | inactive
O=C(Cn1ccc([N+](=O)[O-])n1)NCc1ccccc1 | inactive
Cc1cc(S(=O)(=O)NC(C)C)ccc1OCC(=O)NCc1ccccc1 | inactive
COc1cccc(CNC(=O)c2ccc(C)c(NC3=NC4CS(=O)(=O)CC4S3)c2)c1 (stereo not drawn) | inactive
CC1(C)CC(=O)C=C(Nc2cccc(C(F)(F)F)c2)C1 | inactive

SMILES | Potency
COc1ccc(NC(S)=Nc2ccc3nsnc3c2)cc1 | inactive
CC(=O)Nc1ccc(NC(=O)CCC(=O)Oc2ccc(C)cc2)cc1 | inactive
Cc1ccc(NC(=O)CSc2nc3ccccc3c(=O)n2CCCC(=O)NCCCN2CCOCC2)cc1 | inactive
COc1ccccc1-c1cc(SC)c(C#N)c(=O)o1 | 35.5 µM (active)
Nc1cccc2c1C(=O)N(C(=O)c1ccc(Cl)c(S(=O)(=O)N3CCCCCC3)c1)C2=O | inactive
Cc1ccc(Sc2nc(C)c([N+](=O)[O-])c(C)c2C#N)cc1 | inactive
CCCCN1C(C(=O)Nc2cc(C)on2)=C(O)c2ccccc2S1(=O)=O | inactive
CCOC(=O)c1cc2c(=O)n3ccccc3nc2n(Cc2ccco2)/c1=N\C(=O)c1c(F)cccc1Cl | inactive
Cc1c(Cc2ccccc2)c(NCCCO)n2c(nc3ccccc32)c1C#N | inactive
O=C(NCc1cccs1)c1cc(C2CC2)on1 | inactive
COc1ccccc1CCn1cnc(-c2ccc(Br)cc2)c1C(C)C | 25.1 µM (active)
CC1=CN2C(=N)/C(=C/c3ccc([N+](=O)[O-])o3)C(=O)N=C2S1 | 28.2 µM (active)
Cc1ccc(-n2nc3c(=O)n(C(C)C(=O)NCCc4cccs4)nc(C)c3c2C)cc1 (stereo not drawn) | inactive
Cc1ccccc1-n1c2nc(=O)n(C)c(=O)c-2cc2ccccc21 | inactive
NNC(=O)c1sccc1OCc1ccc(Cl)cc1Cl | inactive
COc1ccc(/C=N/n2c(C)nc3sc(C)c(C)c3c2=O)cc1 | inactive
C(=NOCc1ccccc1)c1ccccn1 | inactive
COc1ccc(/C=N/NC(=O)c2ccncc2)cc1CN1CCOCC1 | inactive
COc1ccc(S(=O)(=O)N2CCOCC2)cc1NC(=O)COC(=O)c1oc2ccccc2c1C | inactive
Cc1cc(NCCO)c2cc(O)ccc2n1 | inactive
Cc1cc2sc3ccccc3c(=O)c2c(C)c1O | inactive

SMILES | Potency
COc1ccc2sc(-c3ccc(N(C)C)cc3)c(C#CCO)c2c1 | inactive
CN1CCN(c2ccc(S(=O)(=O)N3CCCCC3)cc2NC(=O)c2cccc([N+](=O)[O-])c2)CC1 | inactive
COc1ccccc1C(=O)Nc1cccc(N2CCC(NCc3cnn(-c4ccccc4)n3)CC2)c1 | 28.2 µM (active)
Cc1nn(Cc2ccc(Cl)cc2Cl)c(C)c1NC(=O)CCl | 25.1 µM (active)
CC1Nc2ccccc2C(=O)N1NS(C)(=O)=O (stereo not drawn) | inactive
CCOC(=O)CN1N=C(c2ccc(Cl)cc2)CCC1=O | inactive
Cc1ccc(N(Cc2cc3ccccc3nc2O)C(=O)c2cccs2)cc1 | inactive
Cc1ccc(Cn2ncc(Cl)c(Cl)c2=O)cc1 | 39.8 µM (active)
Cc1ccc(Oc2ncnc(N)c2[N+](=O)[O-])cc1 | inactive
CN(/N=C/c1cc(Br)cc(Br)c1O)c1cccc(C(F)(F)F)n1 | inactive
COc1cccc(NC(=O)C2CCOC2=O)c1 (stereo not drawn) | inactive
C=CCN1C(=O)/C(=C/c2ccc(OC(C)=O)c(OCC)c2[N+](=O)[O-])SC1=S | 31.6 µM (active)
O=C(CN(C(=O)CNC(=O)c1cccs1)c1ccccc1)NC1CCCCC1 | inactive
COc1ccc2oc(=O)c(-c3cn4ccc(C)cc4n3)cc2c1 | inactive
Oc1ccccc1/C=N/n1c(S)nnc1COc1ccccc1 | inactive
CC(=O)NS(=O)(=O)c1ccc(/N=c2\ssc3c2-c2cc(C)ccc2NC3(C)C)cc1 | 39.8 µM (active)
CN(C)c1ccc(/C=N/NC(=O)c2nnn(-c3nonc3N)c2COc2ccc(F)cc2)cc1 | inactive
CC1CCN(c2ccc3c(c2)S(=O)(=O)c2ccccc2C3=O)CC1 | inactive
Cc1ccc(CN2CCC(CNC(=O)Nc3ccc(Cl)cc3)C2)cc1 (stereo not drawn) | 39.8 µM (active)
O=C(CCl)N(c1ccccc1)c1ccccc1 | 7.52 µM (active)
CCCCNc1c(-c2ccc(OC)c(SC(C)CC)c2)nc2cnccn12 (stereo not drawn) | inactive
